Most compounds without a hit are left out; they make up all but 1.6% or so of the library.
KCNQ2 enhance – KCNQ2 (rat) channel potentiation. CHO-K1 KCNQ2, FluxOR thallium flux fluorescence; hits give high values. B-score at 10 µM. 0.54% of 310,000 active. AID 2239;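 active = fluorescence ratio B-score at least 3 SD of library B-scores, with initial fluorescence B-score within 3 of them, cut at about 5.3 in these data; same plate scores as AID 2156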;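 note: B-score of peak minus minimum over baseline fluorescence ratio after K+ and Tl+ stimulus; positive B-score means potentiation of KCNQ2 with more thallium influx and brighter signal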
KCNQ2 inh – KCNQ2 (rat) channel inhibition; O88943; CHO-K1 KCNQ2, FluxOR thallium flux, 20 min; hits give low values; B-score at 10 µM; 1.1% of 310,000 active; AID 2156;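 active = fluorescence ratio B-score at most minus 3 library SDs, with starting brightness B-score within 2 library SDs, cut at about -5.5 in these data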
KCNQ2 inh conf – rat KCNQ2 channel inhibition, confirmatory screen | shares compounds with KCNQ2 inh | KCNQ2-expressing cells, thallium flux; hits give low values | activity change, negative = inhibition, % at 10 µM | 57% of 1,000 active | AID 493025
KCNQ1 spec – KCNQ2 inhibitor that also affects human KCNQ1 channel; 15% of 1,000 active; activity change, negative = inhibition, % at 10 µM; shares compounds with KCNQ2 inh; KCNQ1-expressing cells, FluxOR thallium flux fluorescence; hits give low values;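 active = activity change at least 3 SD of negative controls below their mean in both duplicate wells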;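 note: CHO cells stably transfected with KCNQ1 and depolarized by potassium stimulus; peak minus minimum fluorescence over baseline after thallium addition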
Target sequence (P51787 whole entry, looked up): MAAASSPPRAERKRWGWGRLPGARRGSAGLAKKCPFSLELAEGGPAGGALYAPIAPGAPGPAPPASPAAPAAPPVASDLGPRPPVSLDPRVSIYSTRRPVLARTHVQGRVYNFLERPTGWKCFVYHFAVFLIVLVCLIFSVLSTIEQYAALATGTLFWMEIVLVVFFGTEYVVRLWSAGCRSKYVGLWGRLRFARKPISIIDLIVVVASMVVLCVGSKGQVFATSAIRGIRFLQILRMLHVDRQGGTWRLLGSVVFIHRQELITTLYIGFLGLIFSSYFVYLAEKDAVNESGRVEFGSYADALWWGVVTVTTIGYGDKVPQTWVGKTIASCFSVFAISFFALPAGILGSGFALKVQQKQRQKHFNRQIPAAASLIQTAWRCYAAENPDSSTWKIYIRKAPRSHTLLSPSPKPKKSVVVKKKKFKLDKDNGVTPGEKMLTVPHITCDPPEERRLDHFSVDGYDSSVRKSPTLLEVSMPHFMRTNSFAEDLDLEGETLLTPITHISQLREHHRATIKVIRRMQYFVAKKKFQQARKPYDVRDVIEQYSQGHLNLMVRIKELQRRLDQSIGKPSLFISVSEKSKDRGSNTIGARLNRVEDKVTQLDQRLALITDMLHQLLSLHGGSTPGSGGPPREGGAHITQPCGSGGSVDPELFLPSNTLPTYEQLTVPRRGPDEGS
CHO parental ctr – counter-screen for KCNQ2 inhibitors: effect in parental CHO cells | 14% of 1,000 active | shares compounds with KCNQ2 inh | AID 493029 | thallium flux counter-screen; hits give low values | activity change, % at 10 µM
KCNQ2 patch conf – blocks rat KCNQ2 current in automated patch clamp. shares compounds with KCNQ2 inh. KCNQ2-expressing cells. calls only at 10 µM. 49% of 550 active. AID 588531
Numbers stand for hits; 0 = inactive; - = not tested or not shown; + = active, no number. Unless noted, the rule behind the calls is not given here.

SMILES	KCNQ2 enhance	KCNQ2 inh	KCNQ2 inh conf	KCNQ1 spec	CHO parental ctr	others
CC(=O)NNc1nc2ccccc2s1	0	0	-	-	-
O=C1CSC(c2ccc([N+](=O)[O-])cc2)N1c1ccccc1 (stereo not given)	-	0	-	-	-
CC(=O)C1=C(C)Nc2ncnn2C1c1cccc(Br)c1 (stereo not given)	0	0	-	-	-
COCc1ccc(C(=O)N2CCCC(N3CCN(c4ccc(F)cc4)CC3)C2)o1 (stereo not given)	-	0	-	-	-
Cc1nnc(NC(=O)c2ccc(Br)o2)s1	-	0	-	-	-
CCC(=O)NNC(=O)c1cc(COc2cc(Cl)cc(Cl)c2)on1	0	0	-	-	-
O=C(CSC1=NCCN1)NC(c1ccccc1)c1ccccc1	0	-9.72	0	0	0
Cc1c(NC(=O)Nc2cccc(C#N)c2)c(=O)n(-c2ccccc2)n1C	-	0	-	-	-
COc1ccc(N(C)S(=O)(=O)c2cccc(C(=O)NC3CCCCCC3)c2)cc1	-	0	-	-	-
O=C(Nc1ccc2ccccc2c1)c1ccc(Cl)cc1Cl	0	0	-	-	-
COc1ccc(C2(C(=O)NCCc3ccccc3)CCCC2)cc1	-	0	-	-	-
Cc1cccc(-n2ncc3c2CCCC3NC(=O)C2(C(N)=O)CC2)c1C (stereo not given)	0	0	-	-	-
COc1ccc(-c2cc(C(=O)N3CC(C)CC(C)C3)c3ccccc3n2)cc1 (stereo not given)	0	-8.7	-35%	0	0	KCNQ2 patch conf=+
Cc1ccn2c(/C=N/OCc3cccc(F)c3)c(-c3ccc(Cl)cc3)nc2c1	0	-7.8	-18%	0	0	KCNQ2 patch conf=0
Cc1ccc(C)c(-n2c(-c3ccc(Br)cc3)csc2=NC(=O)c2ccccc2F)c1	-	0	-	-	-
COc1ccc(S(=O)(=O)Nc2cc(S(=O)(=O)c3ccccc3)c(O)cc2C)cc1	0	0	-	-	-
COc1ccc(NC(=O)COC(=O)/C=C/c2cnc3ccccc3n2)cc1	0	0	-	-	-
Cc1cc(-c2ccc(S(=O)(=O)N(C)Cc3ccccc3)cc2)on1	-	0	-	-	-
COc1cc2cc(C(c3nnnn3C3CCCC3)N(C)C3CCCCC3)c(=O)[nH]c2cc1OC (stereo not given)	0	-9	-36%	0	0	KCNQ2 patch conf=+
O=C(/C=C/c1ccccc1Br)c1ccc2c(c1)OCO2	0	-6.85	0	0	0
Cc1ccc(NC(=O)COc2cccc(C)c2C)cc1S(=O)(=O)N1CCCCCC1	0	-8.75	-36.0%	-31.5%	-24.0%	KCNQ2 patch conf=0
COc1ccccc1S(=O)(=O)Cc1ccc(C(=O)N2CCN(c3cccc(Cl)c3)CC2)o1	0	-10	-37%	0	0	KCNQ2 patch conf=0
COc1ccc(Cl)cc1C(=O)N(Cc1nc(-c2cccc(C)c2)no1)C(C)C	-	0	-	-	-
COc1cc(NC(=O)c2cc3nc(-c4ccccc4)cc(-c4ccccc4)n3n2)cc(OC)c1OC	0	-7.1	0	0	0
CC(C)N(C(=O)COC(=O)CNC(=O)c1ccc(Br)cc1)c1ccccc1	-	0	-	-	-
SMILES	KCNQ2 enhance	KCNQ2 inh	KCNQ2 inh conf	KCNQ1 spec	CHO parental ctr	others
COc1ccc(CN(CCC(c2ccccc2)c2ccco2)C(=O)c2ccco2)cc1 (stereo not given)	0	-6.7	-38%	-43%	-36%	KCNQ2 patch conf=0
Cc1ccn2c(/C=N/OCc3ccc(F)cc3)c(-c3ccc(Cl)cc3)nc2c1	0	-9	-26%	0	0	KCNQ2 patch conf=+
COc1ccc(/C(N)=N/OC(=O)CC2CCCCC2)cc1OC	0	0	-	-	-
O=C(NC12CC3CC(CC(C3)C1)C2)N(Cc1ccccc1)Cc1ccncc1	0	-10.9	-34.0%	0	0	KCNQ2 patch conf=+
CC1=C(C)C(O)N(Cc2ccccc2)C1=O (stereo not given)	-	0	-	-	-
CC(=O)c1cccc(NC(=O)Nc2ccc3c(c2)N(C)C(=O)CS3)c1	0	-8.48	-44.0%	-34.5%	-29.0%	KCNQ2 patch conf=0
O=C(CSc1ccc(F)cc1)Nc1nnc(-c2ccco2)o1	0	0	-	-	-
COc1cccc(C(=O)NC(=S)Nc2ccccc2N2CCOCC2)c1	0	-8.7	-29%	0	0	KCNQ2 patch conf=+
Oc1c(Cl)cc(Cl)cc1C=Nc1ccc(N2CCOCC2)cc1	0	0	-	-	-
CCOC(=O)N1CCN(CCC(=O)Nc2ccc(C)cc2)CC1	0	0	-	-	-
O=C(N/N=C/c1ccccc1)c1sccc1OCc1ccc(F)cc1	0	-6.8	0	0	0
CCCCn1c(C(C)NC(=O)CC)nc2ccccc21 (stereo not given)	0	0	-	-	-
CCOC(=O)n1c(=O)[nH]c2ccc(Br)cc21	0	0	-	-	-
CC(=O)Nc1ccc(NCc2ccc(C)s2)cc1	0	0	-	-	-
CCOc1ccc2c(c1)-c1c(ssc1=S)C(C)(C)N2C	0	-7	0	0	0
COc1ccc(OC)c(N2C(=NC(=O)C3CCCCC3)SC3CS(=O)(=O)CC32)c1 (stereo not given)	0	0	-	-	-
Cc1ccc(C(=O)NCC(=O)OCc2cccc(Br)c2)cc1	-	0	-	-	-
COc1cc(/C=C/C(=O)Nc2cc(S(=O)(=O)N3CCOCC3)ccc2N2CCCC2)cc(OC)c1OC	-	0	-	-	-
O=C(COC(=O)CCSc1ccc(Cl)cc1)NCc1ccccc1Cl	0	0	-	-	-
CCCCN(C(=S)Nc1cccc(C)c1C)c1c(N)n(CCC)c(=O)[nH]c1=O	-	0	-	-	-
N#CCCN(Cc1ccccc1)C(=O)c1cccs1	0	0	-	-	-
Cn1c2ccccc2c2c(C(=O)NCc3ccco3)cn(C3CCCCC3)c(=O)c21	0	-9.8	-26%	0	0	KCNQ2 patch conf=+
COc1ccccc1-c1cc(C(=O)N2CCN(c3ccccc3)CC2)no1	-	0	-	-	-
Cc1ccc(Sc2c(C#N)c(-c3ccccc3)nn2C)cc1	0	-8.5	0	0	0
CCOC(=O)N1CCN(CCC(=O)c2ccc(Br)cc2)CC1	0	-7.1	0	0	0
SMILES	KCNQ2 enhance	KCNQ2 inh	KCNQ2 inh conf	KCNQ1 spec	CHO parental ctr	others
O=C1O[C@@H]([C@H](O)CO)C(O)=C1O	0	0	-	-	-
CCOc1ccc(OCCOCCNCCOC)cc1	0	0	-	-	-
COc1ccc(/C=N/NC(=O)C2(C)NC(C)(C)Cc3ccccc32)cc1 (stereo not given)	0	0	-	-	-
COCC(C)NC(C(=O)Nc1ccc(C)c(Cl)c1)c1ccccc1 (stereo not given)	0	-6.8	0	0	0
CCOC(=O)C1(CC2CC2)CCN(C(=O)c2cc(C3CC3)nc3ccccc23)CC1	-	0	-	-	-
Cc1ccc(S(=O)(=O)NCCc2ccncc2)cc1[N+](=O)[O-]	-	0	-	-	-
Cc1cc(NCCCn2ccnc2)n2nc(C)c(-c3ccccc3)c2n1	-	0	-	-	-
Cc1ccc(S(=O)(=O)CCC(=O)OCc2nc(N)nc(Nc3ccccc3C)n2)cc1	0	0	-	-	-
O=C(COC(=O)c1cc[n+]([O-])cc1)Nc1ccc(Cl)cc1C(F)(F)F	-	0	-	-	-
CCN(CC)S(=O)(=O)c1ccc(N2CCOCC2)c(NC(=S)NC(=O)c2ccco2)c1	0	-7.27	-34.0%	0	0	KCNQ2 patch conf=+
CC(=O)Nc1ccc(S(=O)(=O)N(C)CC(=O)OCC(=O)N(C)C2CCS(=O)(=O)C2)cc1 (stereo not given)	-	0	-	-	-
O=C(CCSc1ccc(Cl)c(Cl)c1)NC12CC3CC(CC(C3)C1)C2	0	-11	0	0	0
Cn1nccc1C(=O)Nc1ccc2c(c1)OCO2	0	0	-	-	-
